Measurements reported in the supplement of paper PMC9694430.
Where a name gives a salt, the structure may show the parent alone.

How the values were obtained:
Test in all cases: thermal shift delta Tm vs DMSO control; higher = stronger stabilization (binding)
Conditions in all cases: 12.5 µM; protein concentration 2 µM
LOC_OS04G57630-cb004 = tested on: LOC_OS04G57630-cb004
Summary of the method: (§1)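 Heating from 25°C to 95°C at 0.05°C/s, fluorescence was recorded for 19.5 μl wells of 2 μM E. coli-expressed, purified rice kinase domain in 100 mM potassium phosphate pH 7.5, 150 mM NaCl, 10% glycerol and 5 × SYPRO Orange with compound in DMSO. Boltzmann fits gave melting temperatures for this differential scanning fluorimetry assay. The shift reported is the mean of three replicates against the DMSO-only protein.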

LOC_OS05G07850-cb002 = tested on: LOC_OS05G07850-cb002
Summary of the method: as §1

LOC_OS05G16824-cb004 = tested on: LOC_OS05G16824-cb004
Summary of the method: as §1

LOC_OS05G28520-cb001 = tested on: LOC_OS05G28520-cb001
Summary of the method: as §1

LOC_OS05G30820-cb001 = tested on: LOC_OS05G30820-cb001
Summary of the method: as §1

LOC_OS05G43570-cb004 = tested on: LOC_OS05G43570-cb004
Summary of the method: as §1

LOC_OS06G16330-cb003 = tested on: LOC_OS06G16330-cb003
Summary of the method: as §1

LOC_OS06G22820-cb001 = tested on: T1, LOC_OS06G22820-cb001
T1 sequence (whole entry): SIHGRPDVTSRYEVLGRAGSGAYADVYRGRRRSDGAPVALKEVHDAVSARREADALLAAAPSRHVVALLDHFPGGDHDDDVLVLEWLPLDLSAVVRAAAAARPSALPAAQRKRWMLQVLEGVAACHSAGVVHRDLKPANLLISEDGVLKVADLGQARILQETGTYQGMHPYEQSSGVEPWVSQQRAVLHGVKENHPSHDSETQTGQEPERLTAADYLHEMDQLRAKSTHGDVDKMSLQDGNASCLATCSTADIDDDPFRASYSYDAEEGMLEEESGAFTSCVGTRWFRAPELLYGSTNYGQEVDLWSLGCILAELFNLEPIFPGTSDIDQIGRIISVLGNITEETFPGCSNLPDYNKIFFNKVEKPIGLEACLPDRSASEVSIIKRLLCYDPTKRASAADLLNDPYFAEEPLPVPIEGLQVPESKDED
Summary of the method: as §1

LOC_OS07G06570-cb004 = tested on: LOC_OS07G06570-cb004
Summary of the method: as §1

LOC_OS07G07230-cb001 = tested on: LOC_OS07G07230-cb001
Summary of the method: as §1
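Also: purified Escherichia coli-expressed rice kinase domain construct.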

Sequence of LOC_OS06G16330-cb003 (as listed by the source): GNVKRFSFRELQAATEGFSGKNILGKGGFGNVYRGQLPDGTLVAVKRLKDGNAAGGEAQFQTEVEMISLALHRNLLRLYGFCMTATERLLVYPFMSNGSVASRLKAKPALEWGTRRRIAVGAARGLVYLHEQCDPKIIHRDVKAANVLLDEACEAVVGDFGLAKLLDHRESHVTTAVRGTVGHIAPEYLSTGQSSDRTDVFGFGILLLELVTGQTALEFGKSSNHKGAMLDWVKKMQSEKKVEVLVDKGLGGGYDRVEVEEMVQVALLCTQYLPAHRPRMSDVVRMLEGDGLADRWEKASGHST

Row | SMILES | thermal shift delta Tm (LOC_OS04G57630-cb004) [°C] | thermal shift delta Tm (LOC_OS05G07850-cb002) [°C] | thermal shift delta Tm (LOC_OS05G16824-cb004) [°C] | thermal shift delta Tm (LOC_OS05G28520-cb001) [°C] | thermal shift delta Tm (LOC_OS05G30820-cb001) [°C] | thermal shift delta Tm (LOC_OS05G43570-cb004) [°C] | thermal shift delta Tm (LOC_OS06G16330-cb003) [°C] | thermal shift delta Tm (LOC_OS06G22820-cb001) [°C] | thermal shift delta Tm (LOC_OS07G06570-cb004) [°C] | thermal shift delta Tm (LOC_OS07G07230-cb001) [°C]
1 | Cc1ccc(NC(=O)c2ccc(CN3CCN(C)CC3)cc2)cc1Nc1nc(-c2cccnc2)cs1 [Masitinib (AB1010)] | -0.19 | 0.62 | -4.62 | 0.59 | 0.34 | 0.52 | -0.18 | 0.52 | 0.98 | 0.23
2 | c1cn2cc(-c3ccc4cn[nH]c4c3)nc(Nc3ccc(N4CCOCC4)cc3)c2n1 [Entospletinib (GS-9973)] | 0.36 | 7.87 | 0.89 | 1.02 | 0.84 | 0.74 | 9.22 | 0.27 | 1.71 | 0.6
3 | CC#CC(=O)N1CC[C@@H](n2c(=O)n(-c3ccc(Oc4ccccc4)cc3)c3c(N)ncnc32)C1 [ONO-4059 (GS-4059) hydrochloride] | 0.32 | -0.32 | -5.29 | 0.56 | 0.41 | 0.2 | -0.41 | 0.35 | 0.52 | 0.73
4 | CC(C)c1ccc2oc3nc(N)c(C(=O)O)cc3c(=O)c2c1 [Amlexanox] | 0.42 | 2.22 | 2.16 | 0.29 | 2.58 | 0.12 | 2.5 | 0.56 | 0.44 | 0.63
5 | Cn1cnc(N)c2ncnc1-2 [3-Methyladenine (3-MA)] | -0.01 | 0.75 | -3.2 | 0.15 | 0.64 | 0.46 | -0.06 | 0.64 | 0.43 | 0.03
6 | Cc1cc(F)c(Nc2ncnc3cc(OCc4ccccc4)ccc23)cc1O | -0.1 | 1.29 | -1.22 | 1.19 | 0.76 | 1.17 | -0.11 | 1.28 | 2.49 | 0.37
7 | C[C@]1(O)C[C@@H](c2nc(-c3ccc4ccc(-c5ccccc5)nc4c3)c3c(N)nccn32)C1 [Linsitinib (OSI-906)] | 0.91 | 1.48 | 1.1 | 0.92 | 0.67 | 0.81 | 0.92 | 0.94 | 1.13 | 0.34
8 | COc1cc(OC)cc(N(CCNC(C)C)c2ccc3ncc(-c4cnn(C)c4)nc3c2)c1 | 0.11 | 3.45 | -0.05 | 0 | 0.18 | 0.08 | 0.79 | 0.32 | 1.94 | 0.52
9 | Oc1ccc(Nc2nc(-c3ccc(Cl)cc3)cs2)cc1 | 0.01 | 3.59 | -0.03 | 0.45 | 1.05 | -0.07 | 0.92 | 0.79 | -0.41 | 0.38
10 | CC(=O)O/N=C1/C(c2c(O)[nH]c3cc(Br)ccc23)=Nc2ccccc21 [BIO-acetoxime] | 0.24 | 7.48 | 4.45 | -0.58 | 1.03 | -0.53 | 2.52 | -0.05 | 0 | 0.92
11 | CNC(=O)c1ccccc1Nc1cc(Nc2ccc(N3CCOCC3)cc2OC)ncc1C(F)(F)F | 3.79 | 7.4 | 9.96 | 1.03 | 3.54 | 0.9 | 6.99 | 0.82 | 1.56 | 0.72
12 | O=C(c1cccc(Cl)c1F)N1CCN(Cc2cccc(Nc3nccs3)n2)CC1 | 1.01 | 7.36 | 3.48 | 1.87 | 0.31 | -0.14 | 10.8 | 0.57 | 1.24 | 0
13 | C#Cc1cccc(Nc2ncnc3cc(OC)c(OCCCCCCC(=O)NO)cc23)c1 | 0.04 | 7.33 | -6.18 | 0.35 | 0.58 | 0.66 | 1.72 | 0.49 | 0.91 | -0.06
14 | C[C@@]1(C(=O)Nc2ccc(F)nc2)CCCN1c1nc(Nc2cc(C3CC3)n[nH]2)c2cccn2n1 | 0.45 | 6.93 | 7.72 | 1.51 | 0.52 | 0.32 | 7.13 | -0.88 | 1.23 | 0.05
15 | C=CC(=O)N1CCC(Oc2cc3c(Nc4ccc(Cl)c(Cl)c4F)ncnc3cc2OC)CC1 [Poziotinib (HM781-36B)] | 0.32 | 4.97 | -0.85 | 0.58 | 0.44 | 0.15 | 8.31 | 0.44 | 0.72 | 0.28
16 | COc1cc2nccc(Oc3ccc(NC(=O)NC4CC4)c(Cl)c3)c2cc1C(N)=O [Lenvatinib (E7080)] | 1.31 | 3.32 | -2.91 | 0.18 | 0.7 | 0.32 | 1.75 | 0.98 | 0.84 | 0.35
17 | C[C@@H](Nc1cc(F)cc(F)c1)c1cc(C(=O)N(C)C)cc2c(=O)cc(N3CCOCC3)oc12 | 0.46 | -0.67 | -4.22 | 0.89 | 0.53 | 0.2 | -0.67 | 0.43 | 1.06 | 0.35
18 | CC(C)S(=O)(=O)c1ccc2nccc(Nc3ccc4scnc4c3)c2c1 | 2.51 | 3.36 | 4.91 | 0.25 | -0.04 | 0.38 | 2.09 | 0.32 | 1.62 | 0.17
19 | Cc1cc2c(F)c(Oc3ncnn4cc(OC[C@@H](C)OC(=O)[C@H](C)N)c(C)c34)ccc2[nH]1 | 0.17 | 2.83 | 1.32 | 0.65 | 0.41 | 0.24 | 0.16 | 0.5 | 0.52 | 0.42
